Measured values as given in PubChem BioAssay AID1159580 (chemical genetic matrix, 2015).
Among all 5,500 compounds or so, about 2,000 (36%) were called active. Another 18% or so got no clear call; they are omitted. Some of the results follow. A number with no mark means an inactive call. Cut-off read from the data, not from the text of the source: active = normalized growth mostly below about 0.91 (no sharp cut-off); inconclusive = no clear call, values can overlap the other calls; inactive = mostly above about 0.92.

Assay: chemical genetic growth profiling, strain panel (AID 1159580);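 note: tested at 20 µM; growth read once vehicle control cultures reached saturation at 30 °C; 1 = growth at the plate median or of vehicle wells; lower values mean less growth of the strain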
Conditions: S. cerevisiae deletion strains, growth OD

CCCCCCCCCCCCCCCCOCC(COCC(F)(F)F)OP(=O)(O)OCO (centres undefined)
normalized growth (locus YAL013W, strain DEP1, active compounds read low): 0.947
normalized growth (locus YAL040C, strain CLN3, active compounds read low): 1
normalized growth (locus YCL061C, strain MRC1 (second series), active compounds read low): 0.987
normalized growth (locus YDR363W, strain ESC2, active compounds read low): 0.968
normalized growth (locus YER002W, strain NOP16, active compounds read low): 0.995
normalized growth (locus YGR229C, strain SMI1, active compounds read low): 0.767 (active)
normalized growth (locus YJR075W, strain HOC1, active compounds read low): 1.03
normalized growth (locus YMR263W, strain SAP30, active compounds read low): 1.02
normalized growth (locus YNL175C, strain NOP13, active compounds read low): 0.995
normalized growth (locus YNL197C, strain WHI3, active compounds read low): 1
normalized growth (locus YNL224C, strain SQS1, active compounds read low): 0.964
normalized growth (locus YOR083W, strain WHI5 (second series), active compounds read low): 0.988
normalized growth (locus YPL055C, strain LGE1, active compounds read low): 0.881 (active)
normalized growth (locus YPL241C, strain CIN2, active compounds read low): 0.988
